Results: PubChem BioAssay AID463173 (ICCB-Longwood Screening Facility, Harvard Medical School, 2010)
Among all 52,000 compounds or so, about 4,300 (8.3%) were called active. Rule as the data show it: active = survival mostly below about 52% (no sharp cut-off); inactive = mostly above about 56%. Shown is part of a subset that was picked to be rich in actives.

What follows are compounds tested on DeltatarO mutant (assay: S. aureus survival, RN4220 and DeltatarO strains – OD600, teichoic acid synthesis inhibitors, primary screen (AID 463173)). Conditions: S. aureus RN4220 wild type/DeltatarO growth, OD600, 18 h, stronger effect = lower value, screened at 18.75 µg/mL (by protocol).
In the case of COc1ccc(-n2c3c(cc(-c4nc(-c5ccc(Cl)cc5)cs4)c2=O)C(=O)CC(C)(C)C3)cc1Cl, the survival is reported as 79% (inactive).
COc1ccc(-n2c(=O)[nH]c3cc(C(=O)NCCc4ccccc4)ccc3c2=O)cc1OC was tested, and the survival was 94% (inactive).
In the case of CCC(=O)Nc1ccccc1-c1nc2ccccc2n(C(CC)C(=O)Nc2cccc(Cl)c2)c1=O (configuration not stated), the survival is reported as 24% (active).
Cc1cc(S(=O)(=O)Nc2ccc3oc4c(c3c2)CCCC4)ccc1Cl was tested, and the survival was 41% (active).
For Cc1c(Cl)cccc1NC(=O)c1cc(-c2cccs2)on1, the survival was 66% (inactive).
In the case of CCOC(=O)c1c(C)n(CCNC(C)=O)c2cc(Br)c(OC)cc12, the survival is reported as 106% (inactive).
For CCOc1ccccc1NC(=O)CSc1c2c(nc3ccc(Cl)cc13)CCCC2, the survival was 45% (active).
For COc1cc(NC(=O)Nc2nnc(N3CCCCC3)s2)cc(OC)c1, the survival was 68% (inactive).
For COc1ccc(CNc2oc(-c3ccc(COc4ccc(Cl)cc4)o3)nc2C#N)cc1, the survival was 97% (inactive).
In the case of CCOC(=O)N1CCc2c(sc(NCc3ccc(N(C)C)cc3)c2C(=O)Nc2ccc(OC)cc2)C1, the survival is reported as 77% (inactive).
In the case of N#Cc1cc(C#N)c(SCC(N)=O)nc1N, the survival is reported as 72% (inactive).
With Cc1ccc(NC(=O)c2oc3ccc(S(=O)(=O)N(C)C4CCCCC4)cc3c2C)c(C)c1 the survival was 73% (inactive).
With O=C(CN1C(=O)c2ccccc2Sc2ccc(C(=O)N3CCOCC3)cc21)Nc1ccc(Cl)cc1F the survival was 94% (inactive).
In the case of O=C(c1cccn1-c1nnc(N2CCCCC2)s1)N1CCN(c2ccccc2)CC1, the survival is reported as 0% (active).
O=C(Cn1nc(-c2ccc(Cl)cc2)ccc1=O)NCc1ccccc1Cl was tested, and the survival was 70% (inactive).
With COc1cccc(-c2csc(N3CCN(C(=S)NCc4ccco4)CC3)n2)c1 the survival was 91% (inactive).
With CCOCCCNC(=O)C1CCN(c2nn3cc(-c4ccc(F)cc4)nc3s2)CC1 the survival was 86% (inactive).
Cc1ccc(-c2nc3ccccn3c2Nc2ccccc2C)s1 was tested, and the survival was 21% (active).
In the case of Fc1ccc(-c2noc3ncnc(NCC4CCN(Cc5ccc(Cl)cc5)CC4)c23)cc1, the survival is reported as 72% (inactive).
CCc1cccc(C)c1Nc1c(-c2cccs2)nc2ncccn12 was tested, and the survival was 73% (inactive).
Cc1ccc(S(=O)(=O)C2(C(=O)Nc3ccc(C(C)C)cc3)CC2)cc1 was tested, and the survival was 19% (active).
Cc1cccc(N(CC(=O)NCCSc2ccc(Cl)cc2)S(=O)(=O)c2ccccc2)c1C was tested, and the survival was 49% (inactive).
For CCOc1ccc(-c2nonc2NC(=O)c2oc3ccc(C)cc3c2C)cc1OCC, the survival was 43% (inactive).
In the case of CCOC(=O)c1ccc2c(c1)N(Cc1cc(C)ccc1C)C(=O)c1ccccc1S2(=O)=O, the survival is reported as 85% (inactive).
In the case of COc1ccc(NC(=O)CSc2nc(-c3ccco3)cc(C(F)(F)F)n2)c(OC)c1, the survival is reported as 56% (inactive).
With COc1ccccc1CCNC(=O)C1CCN(c2nc3ccccc3nc2C(F)(F)F)CC1 the survival was 117% (inactive).
With COc1ccc(C)cc1NC(=O)N1CCN(c2cc(-c3noc(C)n3)ccc2C)CC1 the survival was 88% (inactive).
For COc1ccccc1CNC(=O)CCCn1c(=O)c2ccccc2n(Cc2ccc(C)cc2)c1=O, the survival was 132% (inactive).
For CC(C)c1cc(C(=O)NCc2ccccc2)no1, the survival was 54% (inactive).
O=C(NC1CCCCC1)c1ccc(Cn2c(SCc3ccccc3)nc3cccnc32)cc1 was tested, and the survival was 83% (inactive).
With CCOC(=O)C1CCCN(c2c3c(nc4cc(-c5ccc(F)cc5)nn24)CCCC3)C1 (configuration not stated) the survival was 76% (inactive).
With Cc1ccc(-n2c(=O)c3oc4ccccc4c3n(CC(=O)Nc3ccc(F)c(Cl)c3)c2=O)cc1C the survival was 65% (inactive).
For COc1ccccc1CN1C(=O)C(=O)c2cccc(C)c21, the survival was 103% (inactive).
Cc1ccc2c(=O)cc(C(=O)Nc3sc4c(c3C(=O)NCc3ccccc3)CCCC4)oc2c1C was tested, and the survival was 89% (inactive).
With Cc1ccc(CSc2cn(CCNC(=O)c3cccs3)c3ccccc23)cc1 the survival was 58% (inactive).
In the case of CC(=O)c1cccc(Nc2cc(C)nc3nc(-c4ccccc4C)nn23)c1, the survival is reported as 90% (inactive).
COc1cccc(/C=C(\C#N)c2nc3ccc(C)cc3[nH]2)c1 was tested, and the survival was 46% (inactive).
Cc1ccc(S(=O)(=O)Nc2cccc(-c3cn4cccc(C)c4n3)c2)c(C)c1 was tested, and the survival was 75% (inactive).
With Nc1nonc1C(=O)NCCNCc1cccc(Cl)c1Cl the survival was 65% (inactive).
Cc1ccc(Cl)cc1-n1c(=O)c2sc3ccccc3c2n(CC(=O)NC2CCCCC2)c1=O was tested, and the survival was 77% (inactive).
For CCc1ccc(C(=O)COC(=O)C(Cc2c[nH]c3ccccc23)NC(=O)c2ccc(Br)cc2)cc1 (configuration not stated), the survival was 142% (inactive).
For O=C(c1cnc(N2CCCCC2)c2ccccc12)N1CCN(c2ccccc2F)CC1, the survival was 75% (inactive).
COc1ccc(C)cc1-n1nnc(C(=O)Nc2cccc(SC)c2)c1C was tested, and the survival was 86% (inactive).
For CCC(C)NC(=O)C1CCN(C(=O)c2cc3sccc3n2Cc2ccc(Cl)cc2)CC1 (configuration not stated), the survival was 45% (active).
In the case of Cc1cccc2nc(-c3ccc(N(C)C)cc3)c(Nc3ccc4c(c3)OCO4)n12, the survival is reported as 102% (inactive).
CCOC(=O)COc1ccc(/C=C(\C#N)c2nc3ccc(C)cc3[nH]2)cc1OC was tested, and the survival was 43% (active).
With Cc1cccc(-c2cc(NC(=O)COc3ccccc3F)n(-c3ccccc3)n2)c1 the survival was 86% (inactive).
In the case of CCn1c(=O)c2sccc2n2c(CCC(=O)N3CCN(c4ccc(C(C)=O)cc4)CC3)nnc12, the survival is reported as 65% (inactive).
In the case of CNC(=S)N(Cc1ccco1)Cc1cc2ccc(C)cc2[nH]c1=O, the survival is reported as 99% (inactive).
In the case of O=C(O)c1ccc2nc(-c3cc4cc(Cl)ccc4oc3=O)[nH]c2c1, the survival is reported as 69% (inactive).
For CCC(C(=O)NCCC(C)C)N(C(=O)Cn1nnc(-c2ccc(C)cc2)n1)c1cccc(O)c1 (configuration not stated), the survival was 37% (active).
With Cc1ccc(CSC2=Nc3ccccc3C3=NC(CCC(=O)NCc4cccs4)C(=O)N23)cc1 (configuration not stated) the survival was 94% (inactive).
COc1ccccc1Nc1nn2c(=O)c3ccc(C(=O)NCCCOC(C)C)cc3nc2s1 was tested, and the survival was 71% (inactive).
With O=C(NCCc1ccc(Cl)cc1)c1cnc2sc(N3CCOCC3)nn2c1=O the survival was 77% (inactive).
In the case of COc1ccc(NS(=O)(=O)c2cnc(N)nc2)cc1Cl, the survival is reported as 67% (inactive).
In the case of CNC(=O)C1CCC(Cn2c(=O)c3sccc3n(CC(=O)Nc3cc(C)cc(C)c3)c2=O)CC1 (configuration not stated), the survival is reported as 70% (inactive).
O=C1CC(C(=O)NCc2ccccc2)N=C(N2CCCCC2)N1 (configuration not stated) was tested, and the survival was 97% (inactive).
In the case of Cc1ccc(NC(=O)CSc2nc(-c3ccco3)cc(C(F)(F)F)n2)cc1C, the survival is reported as 33% (active).
In the case of CCc1cccc(C)c1NC(=O)Cn1nc(C)c2nn(-c3ccc(Cl)cc3)c(C)c2c1=O, the survival is reported as 124% (inactive).
O=C(Nc1ccc2nc(SCCOc3ccccc3)sc2c1)c1ccco1 was tested, and the survival was 99% (inactive).
CC(=O)Nc1nonc1-c1nnc(SCC(=O)Nc2ccccc2)n1-c1ccccc1 was tested, and the survival was 39% (active).
For Cc1cc(F)ccc1NC(=O)CCSc1nc(-c2ccco2)cc(C(F)(F)F)n1, the survival was 45% (inactive).
For COc1ccc(S(=O)(=O)Nc2ccc(-c3cn4ccsc4n3)cc2)cc1C, the survival was 128% (inactive).
For CCC(C(=O)N1CCN(c2cc(Cl)ccc2C)CC1)n1nc(C)n2c(cc3occc32)c1=O (configuration not stated), the survival was 69% (inactive).
With COc1ccc(CCN2C(=O)CN(C3CCCCCC3)C(=O)C2c2ccc(OC(C)C)c(OC)c2)cc1OC (configuration not stated) the survival was 89% (inactive).
For Cc1ccccc1Cn1c(CN2CCC(C(=O)NCc3ccc(Cl)cc3)CC2)cc2ccccc21, the survival was 67% (inactive).
In the case of CC(=O)c1c(C)oc2c1cc(NS(=O)(=O)c1ccc(Cl)c(C)c1)c1ccccc12, the survival is reported as 70% (inactive).
Cc1ccc(-c2nnc(NC3CCCC3)s2)cc1 was tested, and the survival was 76% (inactive).
With COc1ccc(CCNC(=O)c2cc3c(=O)n4cccc(C)c4nc3n2C)cc1 the survival was 67% (inactive).
For CCOc1ccc(S(=O)(=O)n2nc(C)c(S(=O)(=O)N3CCCCCC3)c2C)cc1, the survival was 115% (inactive).
In the case of O=C(Nc1cccnc1)Nc1c[nH]c2c(Cl)cccc2c1=O, the survival is reported as 89% (inactive).
For CN(C)c1ccc(/C=N/NC(=O)c2ccccc2)cc1, the survival was 95% (inactive).
O=C(NCCc1ccc(Cl)cc1)C1CCN(c2ncnc3c2nc2n3CCCCC2)CC1 was tested, and the survival was 89% (inactive).
COc1cc(Cl)c(C)cc1Nc1nc2ccccc2c2nnc(C)n12 was tested, and the survival was 124% (inactive).
With COc1cc(-c2nc3sccn3c2Nc2cccc(C)c2)ccc1O the survival was 54% (inactive).
In the case of CCn1c(NCc2cccc(Cl)c2)nc2ccccc21, the survival is reported as 102% (inactive).
In the case of CN(C(=O)CSc1nc2ccccc2n1Cc1cccc(C(F)(F)F)c1)c1ccccc1, the survival is reported as 66% (inactive).
For COC(=O)c1cnn(-c2ccc(C(=O)Nc3ccc(OC(F)(F)F)cc3)cc2)c1N, the survival was 25% (active).
For Cc1ccc(S(=O)(=O)n2nc(-c3ccccc3)nc2NCc2ccccc2Cl)cc1, the survival was 85% (inactive).
For Cc1cccc(NC(=O)c2cc3c(=O)n(Cc4ccco4)ccc3nc2C)c1, the survival was 87% (inactive).
With Cc1ccc(-n2c(=O)c3ccc(C(=O)NCc4ccco4)cc3n(Cc3ccc(Cl)cc3)c2=O)cc1 the survival was 77% (inactive).
For COc1ccc2cc(CNc3ccccc3)c(=O)n(CC(=O)Nc3ccc(C(C)=O)cc3)c2c1, the survival was 68% (inactive).
For CCCN(C(=O)CCc1nc(-c2ccc(OC)cc2)no1)c1ccccc1F, the survival was 3% (active).
With Cc1cccc(CNC(=O)CCCn2c(=O)c3cccn3c3ccc(F)cc32)c1 the survival was 79% (inactive).
COCCCNC(=O)Cn1cnc2sc(C)c(S(=O)(=O)N3CCC(C)CC3)c2c1=O was tested, and the survival was 69% (inactive).
CCOc1ccc(/C=C/c2nc(C#N)c(NC(C)CC)o2)cc1 (configuration not stated) was tested, and the survival was 68% (inactive).
For CCOc1ccc(OCC)c(-n2cnnn2)c1, the survival was 71% (inactive).
CCN(CCCNC(=O)c1cc2c(=O)n(CC)c3ccccc3c2s1)Cc1ccccc1 was tested, and the survival was 101% (inactive).
In the case of Cc1ccc(NC(=O)CSc2nc(-c3ccco3)cc(C(F)(F)F)n2)cc1, the survival is reported as 129% (inactive).
In the case of CCN(c1cc(C)cc(C)c1)S(=O)(=O)c1nnc(NC(=O)c2cccc(F)c2)s1, the survival is reported as 37% (active).
With COc1ccc(-c2cc(C(=O)Oc3ccc(C)cc3)c3ccccc3n2)cc1 the survival was 11% (active).
COc1ccc(-c2noc(CN(C(=O)Cc3ccc(C)cc3)C(C)C)n2)cc1 was tested, and the survival was 16% (active).
